From PubChem BioAssay (EPA / NIEHS)
Results filed as inconclusive are left out. The source made the active and inactive calls. Rule for the calls, unless noted: active = hit-call score of the fitted dose curve at least 0.9, where 1 is the maximum; inconclusive = response in the unintended direction; inactive = score below 0.9.

Tests used:
[1] = molecular target: human RAR-related Orphan Receptor gamma (RORg), RORC (gene 6097) (UniProt P51449); experiment: ATG_RORg_TRANS: Attagene TRANS-FACTORIAL HepG2 Assay for human RAR-related Orphan Receptor gamma (RORg) (AID 2283011)
Procedure, shortened: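 HepG2 cells transiently transfected with GAL4-UAS reporter units and chimeric RORg-Gal4 construct; after 24 h chemical exposure, reporter mRNA measured by RT-PCR with fluorescent capillary electrophoresis, gain of signal fitted against DMSO.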

[2] = molecular target: human RAR-related Orphan Receptor beta (RORb), RORB (gene 6096) (UniProt Q92753); experiment: ATG_RORb_TRANS: Attagene TRANS-FACTORIAL HepG2 Assay for human RAR-related Orphan Receptor beta (RORb) (AID 2283010)
Procedure, shortened: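 Read-out is reporter mRNA induction, quantified by RT-PCR with fluorescent capillary electrophoresis, 24 h post-dose in transiently transfected HepG2 expressing exogenous NR-Gal4 chimera. Activity fitted upward versus DMSO.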

[3] = molecular target: human Retinoid X Receptor beta (RXRb), RXRB (gene 6257) (UniProt P28702); experiment: ATG_RXRb_TRANS: Attagene TRANS-FACTORIAL HepG2 Assay for human Retinoid X Receptor beta (RXRb) (AID 2283013)
Procedure, shortened: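 Readout is reporter transcript induction after 24 h dosing. It is measured by RT-PCR of total RNA followed by fluorescent capillary electrophoresis. HepG2 liver cells carry transfected multiple reporter units driven by an exogenous RXRb-Gal4 fusion; activity is relative to DMSO.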

[4] = molecular target: human Vitamin D Receptor (VDR), VDR (gene 7421) (UniProt P11473); experiment: ATG_VDR_TRANS: Attagene TRANS-FACTORIAL HepG2 Assay for human Vitamin D Receptor (VDR) (AID 2283022)
Procedure, shortened: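 HepG2 cells were transiently transfected with GAL4-UAS reporter units and a chimeric VDR-Gal4 construct, then dosed for 24 hours. Reporter mRNA was quantified by RT-PCR, fluorescent labeling, HpaI digestion and capillary electrophoresis; gain of signal analysed vs DMSO.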

[5] = molecular target: Retinoic acid receptor RXR-alpha (Homo sapiens) (UniProt P19793); experiment: ATG_RXRa_TRANS: Attagene TRANS-FACTORIAL HepG2 Assay for human Retinoid X Receptor alpha (RXRa) (AID 2283012)
Procedure, shortened: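 TRANS format reporting activity of exogenous RXRa-Gal4 chimera in transiently transfected HepG2, 24 h exposure. Reporter transcripts quantified by RT-PCR with capillary electrophoresis, with gain of signal scored relative to DMSO.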

[6] = molecular target: human Thyroid Receptor alpha (THRa1), THRA (gene 7067) (UniProt P10827); experiment: ATG_THRa1_TRANS: Attagene TRANS-FACTORIAL HepG2 Assay for human Thyroid Receptor alpha (THRa1) (AID 2283014)
Procedure, shortened: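 HepG2 cells transiently transfected with chimeric NR-Gal4 and GAL4-UAS reporter units, dosed 24 h. Reporter mRNA quantified by RT-PCR, fluorescent labeling, HpaI digestion and capillary electrophoresis; gain-of-signal fit versus DMSO.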

[7] = read-out: E-selectin (Homo sapiens) (UniProt P16581); experiment: BSK_3C_Eselectin: BioMAP Diversity Plus: 3C Assay for Eselectin Biomarker Activity (AID 2283015; active = hit-call score of the fitted dose curve at least 0.9, where 1 is the maximum; inactive = score below 0.9); settings: primary human endothelial cells (HUVEC); actives raise or lower the signal
Procedure, shortened: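 Primary human umbilical vein endothelial cells (3C system), read 24 h after compound addition; E-selectin measured by ELISA. Bidirectional curve fitting against DMSO baseline; cytotoxicity by parallel SRB total-protein staining.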

[8] = read-out: Interleukin-1 alpha (IL1a), IL1A (gene 3552); experiment: BSK_BE3C_IL1a: BioMAP Diversity Plus: BE3C Assay for Interleukin-1 alpha (IL1a) Biomarker Activity (AID 2283016; active = hit-call score of the fitted dose curve at least 0.9, where 1 is the maximum; inactive = score below 0.9); settings: primary human bronchial epithelial cells; actives raise or lower the signal
Procedure, shortened: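 IL-1a measured by ELISA after 24 h treatment of human primary bronchial epithelial cells, with gain or loss of signal fitted versus DMSO. Parallel cultures stained with SRB gauge overt cytotoxicity.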

[9] = read-out: Monocyte Chemoattractant Protein-1 (MCP1), CCL2 (gene 6347); experiment: BSK_3C_MCP1: BioMAP Diversity Plus: 3C Assay for Monocyte Chemoattractant Protein-1 (MCP1) Biomarker Activity (AID 2283017; active = hit-call score of the fitted dose curve at least 0.9, where 1 is the maximum; inactive = score below 0.9); settings: primary human endothelial cells (HUVEC); actives raise or lower the signal
Procedure, shortened: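 Human umbilical vein endothelial cells (3C system) exposed to chemicals for 24 h; MCP-1 quantified by ELISA against the DMSO baseline with bidirectional fitting, and parallel SRB staining used to assess cytotoxicity.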

[10] = read-out: Monocyte Chemoattractant Protein-1 (MCP1), CCL2 (gene 6347); experiment: BSK_4H_MCP1: BioMAP Diversity Plus: 4H Assay for Monocyte Chemoattractant Protein-1 (MCP1) Biomarker Activity (AID 2283018; active = hit-call score of the fitted dose curve at least 0.9, where 1 is the maximum; inactive = score below 0.9); settings: primary human endothelial cells (HUVEC); actives raise or lower the signal
Procedure, shortened: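 ELISA of MCP-1 (CCL2) 24 h after chemical dosing of HUVEC in the BioMAP 4H system. Gain or loss versus DMSO fitted; parallel SRB staining (560 nm) tracked overt cytotoxicity.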

[11] = read-out: Human Leukocyte Antigen - DR isotype (HLADR), HLA-DRA (gene 3122); experiment: BSK_3C_HLADR: BioMAP Diversity Plus: 3C Assay for Human Leukocyte Antigen - DR isotype (HLADR) Biomarker Activity (AID 2283019; active = hit-call score of the fitted dose curve at least 0.9, where 1 is the maximum; inactive = score below 0.9); settings: primary human endothelial cells (HUVEC); actives raise or lower the signal
Procedure, shortened: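 HUVEC monoculture, HLA-DR measured by ELISA 24 h after chemical dosing. Fitted bidirectionally against DMSO baseline; parallel SRB staining assessed cytotoxicity, with 3C proliferation read by SRB at 48 h.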

[12] = read-out: Interleukin-8 (IL8), CXCL8 (gene 3576); experiment: BSK_3C_IL8: BioMAP Diversity Plus: 3C Assay for Interleukin-8 (IL8) Biomarker Activity (AID 2283020; active = hit-call score of the fitted dose curve at least 0.9, where 1 is the maximum; inactive = score below 0.9); settings: primary human endothelial cells (HUVEC); actives raise or lower the signal
Procedure, shortened: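 IL-8 was measured by ELISA in HUVEC cultures 24 h after chemical dosing, with gain or loss of signal fitted relative to DMSO. Parallel SRB total-protein staining tracked overt cytotoxicity.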

[13] = read-out: Monokine induced gamma interferon (MIG), CXCL9 (gene 4283); experiment: BSK_3C_MIG: BioMAP Diversity Plus: 3C Assay for Monokine induced gamma interferon (MIG) Biomarker Activity (AID 2283021; active = hit-call score of the fitted dose curve at least 0.9, where 1 is the maximum; inactive = score below 0.9); settings: primary human endothelial cells (HUVEC); actives raise or lower the signal
Procedure, shortened: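 ELISA measurement of MIG in human umbilical vein endothelial cells 24 h after treatment. Cytotoxicity tracked by SRB staining in parallel cultures; gain or loss of signal fitted relative to DMSO.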

[14] = BSK_3C_SRB: Viability Assessment in the BioMAP Diversity Plus: 3C Assay (AID 2283023; active = hit-call score of the fitted dose curve at least 0.9, where 1 is the maximum; inactive = score below 0.9;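 note: fitted both ways against DMSO so a hit may be signal rise or drop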); settings: primary human endothelial cells (HUVEC)
Procedure, shortened: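 Human umbilical vein endothelial cells in the 3C system, treated 24 h. Total protein measured by 0.1% sulforhodamine B staining after 10% TCA fixation, read at 560 nm; bidirectional fit versus DMSO.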

[15] = read-out: Matrix Metallopeptidase 1 (MMP1), MMP1 (gene 4312); experiment: BSK_BE3C_MMP1: BioMAP Diversity Plus: BE3C Assay for Matrix Metallopeptidase 1 (MMP1) Biomarker Activity (AID 2283024; active = hit-call score of the fitted dose curve at least 0.9, where 1 is the maximum; inactive = score below 0.9); settings: primary human bronchial epithelial cells; actives raise or lower the signal
Procedure, shortened: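 ELISA measurement of MMP-1 after 24 h compound exposure of primary human bronchial epithelial cells. Changes in either direction fitted relative to DMSO; parallel SRB staining checked overt cytotoxicity.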

[16] = BSK_3C_Vis: BioMAP Diversity Plus: 3C Assay for Morphology Visualization (AID 2283025; active = hit-call score of the fitted dose curve at least 0.9, where 1 is the maximum; inactive = score below 0.9;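 note: fitted both ways so gain or loss versus DMSO counts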;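 for AC50: light microscopy image of cell morphology used as background control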); settings: primary human endothelial cells (HUVEC)
Procedure, shortened: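 Light-microscopy visualization of HUVEC cultures at 24 h post-treatment, with DMSO as baseline for bidirectional fitting.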

[17] = read-out: Pselectin, SELP (gene 6403); experiment: BSK_4H_Pselectin: BioMAP Diversity Plus: 4H Assay for Pselectin Biomarker Activity (AID 2283026; active = hit-call score of the fitted dose curve at least 0.9, where 1 is the maximum; inactive = score below 0.9); settings: primary human endothelial cells (HUVEC); actives raise or lower the signal
Procedure, shortened: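 ELISA of surface P-selectin on HUVEC, 24 h after dosing, with parallel SRB staining (0.1% after 10% TCA fixation, 560 nm) for overt cytotoxicity. Activity fitted in both directions relative to DMSO.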

[18] = BSK_4H_SRB: Viability Assessment in the BioMAP Diversity Plus: 4H Assay (AID 2283027; active = hit-call score of the fitted dose curve at least 0.9, where 1 is the maximum; inactive = score below 0.9;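 note: cells exposed to compound for 24 h before staining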;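 for AC50: curves fitted both ways versus DMSO so AC50 may be loss or gain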); settings: primary human endothelial cells (HUVEC)
Procedure, shortened: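 Cytotoxicity read-out in primary human endothelial cells: after 24 h compound exposure, cells were TCA-fixed (10%), stained with 0.1% SRB and absorbance taken at 560 nm. Values fitted in both directions relative to DMSO.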

[19] = BSK_BE3C_SRB: Viability Assessment in the BioMAP Diversity Plus: BE3C Assay (AID 2283028; active = hit-call score of the fitted dose curve at least 0.9, where 1 is the maximum; inactive = score below 0.9); settings: primary human bronchial epithelial cells
Procedure, shortened: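 Human bronchial epithelial primary cells in confluent culture, 24 h after chemical dosing; total protein by 0.1% SRB staining after 10% TCA fixation, read at 560 nm. Bidirectional fitting versus DMSO baseline.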

Measured: AC50

Sequence of E-selectin (Homo sapiens) (P16581 whole entry, looked up): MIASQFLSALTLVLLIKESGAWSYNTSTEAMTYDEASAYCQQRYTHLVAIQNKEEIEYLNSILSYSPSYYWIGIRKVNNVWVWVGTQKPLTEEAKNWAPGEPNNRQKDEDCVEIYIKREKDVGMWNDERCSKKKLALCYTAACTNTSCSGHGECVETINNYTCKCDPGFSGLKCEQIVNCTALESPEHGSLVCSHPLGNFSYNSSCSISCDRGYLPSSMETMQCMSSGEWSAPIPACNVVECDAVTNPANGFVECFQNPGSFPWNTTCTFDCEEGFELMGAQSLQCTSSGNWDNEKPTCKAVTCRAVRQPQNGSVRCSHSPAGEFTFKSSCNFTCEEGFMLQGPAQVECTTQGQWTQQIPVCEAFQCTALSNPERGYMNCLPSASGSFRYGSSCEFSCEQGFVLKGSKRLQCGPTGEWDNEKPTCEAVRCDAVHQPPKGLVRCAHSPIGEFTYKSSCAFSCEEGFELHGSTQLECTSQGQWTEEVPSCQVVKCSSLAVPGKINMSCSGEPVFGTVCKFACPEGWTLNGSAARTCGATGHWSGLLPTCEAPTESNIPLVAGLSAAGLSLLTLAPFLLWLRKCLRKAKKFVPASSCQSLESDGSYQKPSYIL
Sequence of human RAR-related Orphan Receptor beta (RORb), RORB (gene 6096) (Q92753 whole entry, looked up, the tested form may be a part): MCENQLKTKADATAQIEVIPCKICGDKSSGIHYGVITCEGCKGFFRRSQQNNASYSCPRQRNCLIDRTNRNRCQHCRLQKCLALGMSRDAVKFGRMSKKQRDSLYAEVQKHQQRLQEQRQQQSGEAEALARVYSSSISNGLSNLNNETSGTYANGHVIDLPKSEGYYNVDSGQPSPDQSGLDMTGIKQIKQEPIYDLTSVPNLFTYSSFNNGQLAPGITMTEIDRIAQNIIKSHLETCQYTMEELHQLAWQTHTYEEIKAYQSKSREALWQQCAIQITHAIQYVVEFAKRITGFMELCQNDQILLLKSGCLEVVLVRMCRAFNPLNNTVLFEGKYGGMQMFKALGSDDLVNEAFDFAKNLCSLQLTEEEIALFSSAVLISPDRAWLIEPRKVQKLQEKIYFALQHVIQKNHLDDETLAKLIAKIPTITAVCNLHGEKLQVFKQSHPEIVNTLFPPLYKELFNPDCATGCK
Sequence of human Thyroid Receptor alpha (THRa1), THRA (gene 7067) (P10827 whole entry, looked up, the tested form may be a part): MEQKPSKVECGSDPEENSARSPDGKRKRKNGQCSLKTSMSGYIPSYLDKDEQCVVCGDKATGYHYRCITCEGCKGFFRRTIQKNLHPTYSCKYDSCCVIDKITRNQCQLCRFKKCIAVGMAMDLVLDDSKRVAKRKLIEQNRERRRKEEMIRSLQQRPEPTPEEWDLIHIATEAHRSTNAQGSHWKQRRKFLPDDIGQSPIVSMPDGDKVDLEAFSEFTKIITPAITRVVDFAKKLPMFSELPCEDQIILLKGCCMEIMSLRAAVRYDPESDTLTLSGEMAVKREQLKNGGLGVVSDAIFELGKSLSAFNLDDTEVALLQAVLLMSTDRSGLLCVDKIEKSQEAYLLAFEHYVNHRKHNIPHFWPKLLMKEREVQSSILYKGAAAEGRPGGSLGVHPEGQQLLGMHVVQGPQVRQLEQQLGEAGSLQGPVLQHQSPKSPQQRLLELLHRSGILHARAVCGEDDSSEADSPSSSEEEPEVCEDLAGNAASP
Sequence of human Retinoid X Receptor beta (RXRb), RXRB (gene 6257) (P28702 whole entry, looked up, the tested form may be a part): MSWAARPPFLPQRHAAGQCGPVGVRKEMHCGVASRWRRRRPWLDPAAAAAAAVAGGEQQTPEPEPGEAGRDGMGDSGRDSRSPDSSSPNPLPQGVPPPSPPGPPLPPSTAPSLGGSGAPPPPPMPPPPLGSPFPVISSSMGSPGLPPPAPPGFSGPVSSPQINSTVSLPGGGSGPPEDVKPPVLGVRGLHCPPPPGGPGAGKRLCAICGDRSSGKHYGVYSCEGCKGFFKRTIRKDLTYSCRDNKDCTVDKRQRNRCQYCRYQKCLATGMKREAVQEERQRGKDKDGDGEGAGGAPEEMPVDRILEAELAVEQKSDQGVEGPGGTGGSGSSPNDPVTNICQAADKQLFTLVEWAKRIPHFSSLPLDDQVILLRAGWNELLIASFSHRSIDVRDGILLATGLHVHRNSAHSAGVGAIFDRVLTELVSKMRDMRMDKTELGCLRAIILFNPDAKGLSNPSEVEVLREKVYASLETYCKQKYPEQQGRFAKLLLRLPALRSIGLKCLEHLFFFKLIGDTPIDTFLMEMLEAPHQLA
Sequence of Retinoic acid receptor RXR-alpha (Homo sapiens) (P19793 whole entry, looked up, the tested form may be a part): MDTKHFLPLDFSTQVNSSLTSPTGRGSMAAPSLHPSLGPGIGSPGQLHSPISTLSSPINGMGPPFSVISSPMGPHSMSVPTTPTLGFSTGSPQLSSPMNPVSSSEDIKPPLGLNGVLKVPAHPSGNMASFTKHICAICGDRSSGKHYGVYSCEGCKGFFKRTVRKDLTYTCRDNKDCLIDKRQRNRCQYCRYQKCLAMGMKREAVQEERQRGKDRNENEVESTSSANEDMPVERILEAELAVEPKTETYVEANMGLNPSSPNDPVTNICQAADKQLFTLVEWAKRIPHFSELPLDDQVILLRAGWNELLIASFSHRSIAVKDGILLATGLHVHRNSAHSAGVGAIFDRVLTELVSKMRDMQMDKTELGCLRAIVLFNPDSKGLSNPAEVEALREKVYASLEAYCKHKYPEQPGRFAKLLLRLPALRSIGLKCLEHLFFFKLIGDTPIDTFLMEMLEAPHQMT
Sequence of human Vitamin D Receptor (VDR), VDR (gene 7421) (P11473 whole entry, looked up, the tested form may be a part): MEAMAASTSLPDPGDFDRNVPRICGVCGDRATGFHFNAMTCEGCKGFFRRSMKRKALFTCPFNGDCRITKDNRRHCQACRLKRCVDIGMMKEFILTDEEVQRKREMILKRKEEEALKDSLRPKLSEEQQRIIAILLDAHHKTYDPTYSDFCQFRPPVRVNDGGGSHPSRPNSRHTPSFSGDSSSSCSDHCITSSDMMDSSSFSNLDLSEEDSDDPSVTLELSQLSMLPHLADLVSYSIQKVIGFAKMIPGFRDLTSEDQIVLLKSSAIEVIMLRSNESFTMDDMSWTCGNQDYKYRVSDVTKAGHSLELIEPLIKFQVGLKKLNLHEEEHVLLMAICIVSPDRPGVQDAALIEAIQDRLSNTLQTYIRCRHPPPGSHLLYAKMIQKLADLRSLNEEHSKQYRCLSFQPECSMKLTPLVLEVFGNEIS
Sequence of human RAR-related Orphan Receptor gamma (RORg), RORC (gene 6097) (P51449 whole entry, looked up, the tested form may be a part): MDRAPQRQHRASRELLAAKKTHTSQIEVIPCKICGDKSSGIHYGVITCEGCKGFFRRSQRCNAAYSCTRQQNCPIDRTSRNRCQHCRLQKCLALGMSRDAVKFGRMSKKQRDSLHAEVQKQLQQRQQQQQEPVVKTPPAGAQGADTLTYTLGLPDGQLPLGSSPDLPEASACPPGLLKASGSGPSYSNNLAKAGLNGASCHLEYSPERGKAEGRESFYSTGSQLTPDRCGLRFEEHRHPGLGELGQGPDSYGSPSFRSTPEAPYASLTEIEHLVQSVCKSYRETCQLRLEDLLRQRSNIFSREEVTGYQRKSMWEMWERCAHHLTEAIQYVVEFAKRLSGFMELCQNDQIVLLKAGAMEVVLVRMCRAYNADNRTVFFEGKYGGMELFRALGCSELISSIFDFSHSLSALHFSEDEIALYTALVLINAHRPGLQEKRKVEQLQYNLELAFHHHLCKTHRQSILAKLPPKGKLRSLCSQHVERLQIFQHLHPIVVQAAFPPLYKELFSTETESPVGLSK

CCOC(=O)CC(=O)c1ccccc1
inactive: [1]

C=C(C)C1CC=C(C)C(OC(C)=O)C1 (centres undefined)
inactive: [2] | [3] | [4]

COC(=O)c1ccc(C(=O)OC)c(C(=O)OC)c1
inactive: [2] | [3]

C=CCNCC=C
inactive: [2] | [5] | [6]

C=C(C)C(=O)OCCOC(=O)C(=C)C
inactive: [2] | [5] | [3] | [4]

CCc1cccc(C)c1N(C(=O)CS(=O)(=O)O)C(C)COC (centres undefined)
inactive: [2] | [3] | [6] | [7] | [8] | [9] | [10] | [11] | [12] | [13] | [4] | [14] | [15] | [16] | [17] | [18] | [19]

CC(=O)C(C)C
inactive: [2] | [5] | [4]

OCCCc1ccccc1
inactive: [2] | [5] | [3] | [4]

CC(=O)OCc1ccccc1
inactive: [2] | [5] | [3] | [4]

O=C(Cl)c1ccc(C(=O)Cl)cc1
inactive: [2] | [6] | [4]

O=C1CCCCC1C1CCCCC1 (centres undefined)
inactive: [2] | [5] | [3] | [4]

CC1=CCC2CC1C2(C)C (centres undefined)
inactive: [2] | [3] | [4]

CC/C=C\CCOC(=O)c1ccccc1O
active: [7] 32.9 µM | [9] 29.7 µM | [10] 10.9 µM | [11] 33.1 µM | [12] 34.7 µM | [14] 29.9 µM | [16] 37.1 µM | [17] 12.4 µM | [18] 14.2 µM
inactive: [2] | [3] | [6] | [8] | [13] | [4] | [15] | [19]

CC(=O)CCC=C(C)C
inactive: [2] | [3] | [6] | [4]

Cc1c(Cl)cccc1Cl
inactive: [2] | [5] | [6]

CCC1(C)C(=O)N(Cl)C(=O)N1Cl (centres undefined)
inactive: [2] | [3] | [7] | [8] | [9] | [10] | [11] | [12] | [13] | [14] | [15] | [16] | [17] | [18] | [19]

CCCCCCC=O
inactive: [2] | [5] | [6] | [7] | [8] | [9] | [10] | [11] | [12] | [13] | [14] | [15] | [16] | [17] | [18] | [19]

CC=CC(=O)OCC(C)C
inactive: [2] | [5] | [6]
